Assay results: the supplement of paper PMC3334620
Over roughly 33,000 sequences, “E-score (-0.5 to 0.5)” has its median near -0.032; the highest 2% begin near 0.36. The sample as a whole holds a higher share of the highest values than the screen did.

Each sequence was assayed against T1, Sko1 (UniProt Q02100) (assay: PBM E-score (8-mer binding enrichment) (E-score (-0.5 to 0.5)); higher = stronger / more preferred TF binding). Details: protein concentration: 200 nM; construct: GST-full length.
T1 sequence: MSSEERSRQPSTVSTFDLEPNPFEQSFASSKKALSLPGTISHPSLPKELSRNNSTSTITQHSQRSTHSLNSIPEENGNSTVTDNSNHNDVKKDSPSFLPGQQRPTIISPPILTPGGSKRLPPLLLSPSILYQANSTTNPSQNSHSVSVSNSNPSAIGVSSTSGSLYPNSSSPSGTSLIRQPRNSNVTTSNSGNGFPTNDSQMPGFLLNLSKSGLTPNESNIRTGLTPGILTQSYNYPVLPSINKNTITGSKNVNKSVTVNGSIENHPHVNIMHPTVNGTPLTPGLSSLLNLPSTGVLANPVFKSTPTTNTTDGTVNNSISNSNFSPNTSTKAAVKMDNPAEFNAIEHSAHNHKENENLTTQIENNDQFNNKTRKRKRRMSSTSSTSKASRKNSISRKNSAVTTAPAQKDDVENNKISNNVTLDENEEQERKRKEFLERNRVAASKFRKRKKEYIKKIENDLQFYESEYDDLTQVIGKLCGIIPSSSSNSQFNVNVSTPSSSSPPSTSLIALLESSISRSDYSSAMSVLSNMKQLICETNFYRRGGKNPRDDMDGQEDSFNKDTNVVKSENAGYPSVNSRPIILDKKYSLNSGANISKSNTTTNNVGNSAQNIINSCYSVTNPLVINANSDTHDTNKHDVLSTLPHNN
Method: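 Universal 'all 10-mer' protein binding microarrays (Agilent AMADID 015681) probed with GST-tagged S. cerevisiae TFs (full-length or DBD) made by in vitro transcription/translation (PURExpress), about 100-200 nM. Bound TF was detected with fluorescent anti-GST. Each ungapped 8-mer (which stands for itself and its reverse complement) is scored by the PBM enrichment score (E-score), a modified Wilcoxon-Mann-Whitney statistic from -0.5 to +0.5, computed with the Universal PBM Analysis Suite. Scale: above 0.35 generally sequence-specific binding.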

Row | Sequence | PBM E-score
1 | GTTCGTGA | -0.0757
2 | AACGCAAC | 0.289
3 | AACTCACC | -0.0504
4 | ATCATACC | 0.171
5 | ACATCATG | 0.393
6 | AGTGTGGG | -0.197
7 | GCTCGACA | -0.181
8 | CCGTCTGC | -0.109
9 | ACCTCCGG | -0.282
10 | AAAGACGA | 0.172
11 | AGGGCAAT | -0.231
12 | CGTCGTAG | 0.0813
13 | TCGTCAGA | 0.307
14 | GCGCGTCA | 0.424
15 | CACGTCTA | 0.314
16 | ACGTAAGT | 0.465
17 | CGTAGAGC | 0.116
18 | ATTGCGCA | 0.251
19 | ATGTGTTG | 0.203
20 | CTGTGCTC | 0.0303
21 | AAGTCACG | 0.126
22 | AGTCGTTA | 0.0683

Row | Sequence | PBM E-score
23 | ACGTGCCG | 0.243
24 | GGAGCTAC | -0.112
25 | ACGTCCAA | 0.288
26 | AGGTCAAT | 0.0656
27 | ACCACGAA | 0.131
28 | CCGTACAG | -0.22
29 | AACACGGC | -0.255
30 | GTAATGAA | 0.281
31 | AACGTACT | 0.37
32 | GCGTCACA | 0.406
33 | TAGTATCA | 0.187
34 | CTTACGTA | 0.489
35 | AGACGTGC | 0.241
36 | CATAAGAC | 0.1
37 | ACCCGTGA | 0.0498
38 | GATCCTCC | -0.264
39 | AGACTTAT | -0.0312
40 | ACGCAATA | 0.45
41 | ATAACGTC | 0.425
42 | ACCGTAAC | -0.135
43 | GCGTATAC | 0.365
44 | CTTGGGTC | -0.348

Row | Sequence | PBM E-score
45 | GTAATATA | 0.374
46 | GGGACGAA | -0.164
47 | GACCTTAC | 0.0378
48 | CCTTAAAA | 0.101
49 | AGTAATAG | 0.264
50 | CAAACCAA | -0.0239
51 | CGTTACGC | 0.362
52 | ACGTGGGC | 0.347
53 | CTTAGGTC | 0.0974
54 | TATACGCA | 0.411
55 | ACCGACGT | 0.376
56 | AAGTATTG | 0.15
57 | CACGCCGG | -0.211
58 | CAACTTAC | 0.0405
59 | CTCGTCAG | 0.176
60 | ATTACGTG | 0.487
61 | CGTAATCA | 0.452
62 | CACGAATA | 0.265
63 | TCGTAAGA | 0.199
64 | AGAGGGCT | -0.406
65 | GCAACGCA | 0.0485
66 | CGATGCAC | -0.0249

Row | Sequence | PBM E-score
67 | CTTCGTCA | 0.412
68 | GACGTCGC | 0.334
69 | ATAGGTCG | -0.195
70 | AGTAATTA | 0.263
71 | ATGACGGG | 0.338
72 | GTTACGCA | 0.417
73 | CCCTGGAC | -0.188
74 | ATCGTCAT | 0.469
75 | AGGACATC | -0.0352
76 | CTGAATAC | 0.15
77 | AAGAAGGT | -0.0729
78 | ACTACGCC | -0.00632
79 | AGTCATCC | -0.0488
80 | CGTACGCC | 0.218
81 | ACGTGGAA | 0.311
82 | AAGGATCG | 0.0147
83 | AACGTATT | 0.434
84 | ACATGACG | 0.474
85 | ATTACGCC | 0.338
86 | ACGCGTAA | 0.382
